Laboratory results from PubChem BioAssay (NCI).
This is part of a sample that, as a whole, favours compounds with a hit. Of some 83,000 tested, about 20% had one in any assay.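 Treatment: one concentration, 48 hours, 96-well format. Scoring: percent growth, with anything below 10 considered active.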 Values without a mark were called inactive. Calls of active or inactive are those of the source.

System: SW-620 colon
Test: NCI-60 one-dose screen, 48 h (100 = growth as untreated, 0 = no growth, -100 = all killed)
Settings: 10 µM unless noted

SMILES	growth
O=c1oc2ccc(I)cc2c(=O)n1-c1ccc(Br)cc1F	8.98% (active)
Cc1nc(Nc2ccccn2)sc1C(=O)/C=C/c1ccc(Cl)cc1	25.2%
Nc1cccc(Nc2cc(S(=O)(=O)O)c(N)c3c2C(=O)c2ccccc2C3=O)c1	104%
COc1ccc2sc(N(Cc3cccnc3)C(=O)c3ccc(C#N)cc3)nc2c1	90.6%
COc1cccc(C2=NN3C(C2)c2ccccc2OC3c2ccc(/C=C3\SC(=O)NC3=O)cc2)c1 (stereo not drawn)	97.8%
O=C1c2cc(Br)ccc2Oc2cc([N+](=O)[O-])ccc2N1c1ccc(I)cc1F	94.2%
O=c1oc2ccc(Cl)cc2c(=O)n1-c1ccc(Cl)cc1F	9.15% (active)
COc1ccc(C2C3=C(COC3=O)N(CCO)c3cc4c(cc32)OCCO4)cc1 (stereo not drawn)	55.2%
CC[C@]1(O)C[C@@H]2CN(CCc3c([nH]c4ccccc34)[C@@](C(=O)OC)(c3cc4c(cc3OC)N(C)[C@H]3[C@@](O)(C(=O)OC)[C@H](OC(=O)CCCBr)[C@]5(CC)C=CCN6CC[C@]43[C@@H]65)C2)C1	22.4%
O=C1c2cc(Cl)ccc2Oc2cc([N+](=O)[O-])ccc2N1c1ccc(F)cc1F	85.9%
COc1ccccc1N1C(=N)S/C(=C\c2ccc(OCc3ccccc3F)cc2)C1=O	88.1%
CC[C@]1(O)C[C@@H]2CN(CCc3c([nH]c4ccccc34)[C@@](C(=O)OC)(c3cc4c(cc3OC)N(C)[C@H]3[C@@](O)(C(=O)OC)[C@H](OC(C)=O)[C@]5(CC)C=CCN6CC[C@]43[C@@H]65)C2)C1	22.7%
O=c1c2cc(F)ccc2sc2c(NCCCNCCO)nc3ccc(Cl)cc3c12	-38.8% (active)
COc1cc2cc3c(=O)n4c(cc5cc(OC)ncc54)c(=O)n3c2cn1	105%
Nc1ccc(-c2nn3c(CCC(=O)c4nc5ncccc5[nH]4)nnc3s2)c(O)c1	90.1%
O=c1oc2ccc(Br)cc2c(=O)n1-c1ccc(Cl)cc1F	9.75% (active)
COc1ccc(/C=C2\NC(=O)NC2=O)cc1O	109%
CN(C)c1ccc(/C=C/c2ccnc3c(O)cccc23)cc1	21.6%
O=C(c1ccccc1)N(C(=S)NCCc1ccc(Cl)cc1)c1ccccc1	76.9%
O=c1oc2ccc(Cl)cc2c(=O)n1-c1ccc(F)cc1F	15.6%
CC(C)C[C@H](C(=O)N[C@@H](C)C(N)=O)N1CC=CCN(O)S1(=O)=O	103% [5 µM]
O=C(Nc1ccc(Cl)cc1F)c1cc(I)ccc1O	27.4%
O=C(CCc1nnc2sc(Cc3ccccc3Cl)nn12)c1nc2ncccc2[nH]1	88.4%
